# Assay results: the supplement of paper PMC6555819
# System: PPARg DBDmut IVT, anti-PPARg (DBD mutation: PPARg1 K132A/R137A, NR concentration 270 nM)
# Assay: PBM binding z-score (relative to random genomic background probes); higher = stronger binding; sequences stand for … in GC…GCGATTGACAGCGTAGAATGAAGG
# Procedure, shortened: (§1)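 On custom Agilent 4×180K arrays, double-stranded probes with 34-nt variable regions carried direct-repeat seeds, single-nucleotide variants, half-site ablations or random human genomic background. Ligand-free nuclear receptor dimers were applied for 1 h, and binding was read with antibodies against each partner (one per run). Binding z-scores come from regression-normalized fluorescence, with the random background probes as reference.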
row,Sequence,PBM binding z-score
1,CCAGACAGGTGAGAAGGGAACTCAGCCTCGATTA,-0.943
2,ACTCGGAGGACAAAGGTCTGAGCTACGCCAGTGA,-1.15
3,ACCTCTAGGTAACCAAGTTCAGTGAATGCCGAAC,0.237
4,AATACAGGGTCATCGTAGGCCGGAGTACGCACAG,1.58
5,CCACCAAGGTGAACAAGGTCGTTGATTACTATTC,0.567
6,CCGAGTAGGTTATGGCGCATTCAGGCAACGGTGA,-0.415
7,ACTTACGGGTCAACGAGGGTATAGCACGCGTATA,1.29
8,CGTCCAAGGTCAGAGAGGTCAGTCAATGCCGAGT,-0.369
9,CAAACTAGGTCAAGAGGTTAAAGTCCGCTTCCCG,0.849
10,TCTAGCAGGCCAGAGAGTCACTCAAGAGGTACGG,-1.33
11,TCTTTTAGATCAAAGGTTAAGAAAGCCGAAGCCT,1.12
12,CAAACTTGGTCAAGGTCAAAGTCGGTTTGTGCCA,1.03
13,GCGACTGTGGCATCAGCAGGTTACCATAACTTAA,-1.08
14,ATCGAAAGGTCGAGGAGAGTATAGAGAAAGGGAA,0.209
15,CATACAGGGTCAGCTAGGCCACAGTAGGGACGGC,0.0227
16,TCATATAGGAAAATGCTAGGTGAAAGTCCGATCT,0.466
17,CCTCGGAGGACAGAACGTCAGAGCTGTCCGCTTT,-1.43
18,CCGACTGGGGCATAAGGTTACCATGAGCCAGCCC,-1.56
19,TCTTGTAGATCAAGCAGGTTTAGAAAGCCTGAGT,0.305
20,GGAACGAGGGCAAGTTGATGGCAGAGTTTGATGG,-0.96

row,Sequence,PBM binding z-score
1,CCTCGGAGGACAACAGGTGGTCAGAGCTGCCAGA,-2.26
2,TCGAGTAGGTTCCCAATGGGGCATTCAGCTTTCT,-1.09
3,TCGAATAGGTTAGTCGGGGCATTCAGCCAACATA,-0.412
4,TCGAGTAGGTTACCAATGGGGTATTCAGCTTTCT,-0.0236
5,CAAACTAGTTCAAGGTCAAAGTCGGTTTGTGCCA,-0.205
6,CGAACTAGGTCATCCAGGACAGCGAATACATTGA,1.48
7,ATACCAAAGTGATCGTGAGGTCGTTGATACTAAC,0.857
8,ACCTCTAGGTAAGACTCAGTTCAGTGAAGAACGC,-0.421
9,TCATATAGGTAAAATGTGAAAGTCGGTGTGGTAA,0.643
10,CCGACTGGGGCAGAAAGGTTACCATCCCATCCGG,-1.37
11,TGGAGTAGGTTAGGGGCATTCAGAATGGCGTCGA,0.719
12,CCTACTGGGCCAAAGTCATTGATCAGTCAAAGCA,-0.517
13,ATTCGGAGGACAAAGGTCAGAGCTACGCCAGTGA,-0.48
14,ATACCAAGGTGATCGTGAGGTCGTTGAGACTAAC,-0.217
15,GCTAGCAGGCCAGTTGGGTCACTCAATGACGGGC,-2.01
16,CCTACTGGGCCCAAAAGGTCATTGATGCCGATAA,-1.17
17,AGAACGAGGGCACGATGAGTTGATAGCAGAGTAG,0.0308
18,TCATATAAGTAATACAGGTGAAAGTCGGCATCTA,0.83
19,ATCGAAATGTCGACGAGGTGAGTATACACCGTTT,0.692
20,TCTCGGAGGACACGAAAGGTCAGAGCTCGACATC,-1.26

# System: PPARg homodimer (NR concentration 180 nM)
# Assay: as above
# Procedure, shortened: as §1
row,Sequence,PBM binding z-score
1,CCAGACAGGTGAGAAGGGAACTCAGCCTCGATTA,0.62
2,ACTCGGAGGACAAAGGTCTGAGCTACGCCAGTGA,0.144
3,ACCTCTAGGTAACCAAGTTCAGTGAATGCCGAAC,-0.00896
4,AATACAGGGTCATCGTAGGCCGGAGTACGCACAG,2.22
5,CCACCAAGGTGAACAAGGTCGTTGATTACTATTC,1.61
6,CCGAGTAGGTTATGGCGCATTCAGGCAACGGTGA,0.648
7,ACTTACGGGTCAACGAGGGTATAGCACGCGTATA,2.05
8,CGTCCAAGGTCAGAGAGGTCAGTCAATGCCGAGT,4.06
9,CAAACTAGGTCAAGAGGTTAAAGTCCGCTTCCCG,2.66
10,TCTAGCAGGCCAGAGAGTCACTCAAGAGGTACGG,-0.979
11,TCTTTTAGATCAAAGGTTAAGAAAGCCGAAGCCT,1.05
12,CAAACTTGGTCAAGGTCAAAGTCGGTTTGTGCCA,1.86
13,GCGACTGTGGCATCAGCAGGTTACCATAACTTAA,-0.566
14,ATCGAAAGGTCGAGGAGAGTATAGAGAAAGGGAA,1.53
15,CATACAGGGTCAGCTAGGCCACAGTAGGGACGGC,2.12
16,TCATATAGGAAAATGCTAGGTGAAAGTCCGATCT,0.42
17,CCTCGGAGGACAGAACGTCAGAGCTGTCCGCTTT,-1.05
18,CCGACTGGGGCATAAGGTTACCATGAGCCAGCCC,0.331
19,TCTTGTAGATCAAGCAGGTTTAGAAAGCCTGAGT,-0.478
20,GGAACGAGGGCAAGTTGATGGCAGAGTTTGATGG,0.499

row,Sequence,PBM binding z-score
1,CCTCGGAGGACAACAGGTGGTCAGAGCTGCCAGA,-0.317
2,TCGAGTAGGTTCCCAATGGGGCATTCAGCTTTCT,-0.805
3,TCGAATAGGTTAGTCGGGGCATTCAGCCAACATA,0.278
4,TCGAGTAGGTTACCAATGGGGTATTCAGCTTTCT,-0.0597
5,CAAACTAGTTCAAGGTCAAAGTCGGTTTGTGCCA,3.85
6,CGAACTAGGTCATCCAGGACAGCGAATACATTGA,1.78
7,ATACCAAAGTGATCGTGAGGTCGTTGATACTAAC,0.565
8,ACCTCTAGGTAAGACTCAGTTCAGTGAAGAACGC,0.121
9,TCATATAGGTAAAATGTGAAAGTCGGTGTGGTAA,0.891
10,CCGACTGGGGCAGAAAGGTTACCATCCCATCCGG,0.985
11,TGGAGTAGGTTAGGGGCATTCAGAATGGCGTCGA,2.02
12,CCTACTGGGCCAAAGTCATTGATCAGTCAAAGCA,-0.302
13,ATTCGGAGGACAAAGGTCAGAGCTACGCCAGTGA,3.33
14,ATACCAAGGTGATCGTGAGGTCGTTGAGACTAAC,0.626
15,GCTAGCAGGCCAGTTGGGTCACTCAATGACGGGC,-0.447
16,CCTACTGGGCCCAAAAGGTCATTGATGCCGATAA,2.86
17,AGAACGAGGGCACGATGAGTTGATAGCAGAGTAG,0.364
18,TCATATAAGTAATACAGGTGAAAGTCGGCATCTA,1.07
19,ATCGAAATGTCGACGAGGTGAGTATACACCGTTT,-0.253
20,TCTCGGAGGACACGAAAGGTCAGAGCTCGACATC,3.04
